# A number with no mark means an inactive call. For part of these data: Entries with a potency or affinity are not part of this list. Activity calls are given as the source filed them. Unless noted, how the calls were made is not given here.
# Key:
# [1] = antimalarial activity against Dd2 strain (AID 2302;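 active means growth inhibition above 50% at the single 2 µM test dose, taken to imply half-maximal potency below 2 µM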;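 further: 0% = DMSO untreated growth and 100% = chloroquine plus artemisinin killed control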); conditions: P. falciparum Dd2 in RBCs, LDH growth readout, 72 h; at 2 µM; hits give high values
# [2] = HepG2 cytotoxicity, primary screen, cytotoxicity control for P. falciparum antimalarial project, cell-based, ATP luminescence (AID 2303;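 active means inhibition above 50%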;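 further: 0% = DMSO wells and 100% = digitonin-killed cells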); conditions: HepG2 viability, 24-48 h, at 10 µM, hits give high values
# [3] = target: L-lactate dehydrogenase (Plasmodium falciparum (isolate CDC / Honduras)) (UniProt Q27743); assay: PfLDH activity inhibition – cell lysate, 3D7 strain, counter-screen for P. falciparum growth inhibition project (AID 2304);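 further: 0% = vehicle and 100% = reference inhibitor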; conditions: P. falciparum 3D7 crude extract, LDH APAD/NBT absorbance; at 2 µM; hits give high values
# [4] = inhibition of 3D7 malaria parasite growth – strain 3D7 (AID 2306);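 further: 0% = DMSO wells and 100% = chloroquine plus artemisinin control wells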; conditions: P. falciparum 3D7 erythrocytic growth, LDH absorbance, 72 h; at 2 µM; hits give high values
# [5] = target: Calcium-dependent protein kinase 1 (Plasmodium falciparum (isolate 3D7)) (UniProt P62344); assay: PfCDPK1 kinase inhibitors, biochemical, TCAMS library (AID 1159585; cut-off not given, nearly all actives have IC50 up to about 0.98 µM;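 further: inhibitors leave more ATP so luminescence rises with inhibition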); conditions: recombinant PfCDPK1, Kinase-Glo ATP depletion luminescence
# [6] = target: Plasmodium falciparum protein kinase 6 (PK6, PF3D7_1337100) (UniProt Q8IDW1); assay: PfPK6 kinase inhibitors, biochemical, TCAMS library (AID 1159586); conditions: recombinant PfPK6, Kinase-Glo ATP depletion luminescence
# [7] = target: Protein kinase 7 (PK7), Plasmodium falciparum 3D7 (PF3D7_0213400) (UniProt Q7YTF7); assay: inhibition of Plasmodium PK7 catalytic activity – biochemical, TCAMS antimalarial set, Kinase-Glo luminescence (AID 1159587); conditions: recombinant PfPK7, Kinase-Glo ATP depletion luminescence
# [8] = target: Calcium-dependent protein kinase 4 (Plasmodium falciparum (isolate 3D7)) (UniProt Q8IBS5); assay: PfCDPK4 kinase inhibitors, biochemical, TCAMS library (AID 1159588; cut-off not given, nearly all actives have IC50 up to about 0.91 µM); conditions: recombinant PfCDPK4, Kinase-Glo ATP depletion luminescence
# Calcium-dependent protein kinase 4 (Plasmodium falciparum (isolate 3D7)), sequence (Q8IBS5 whole entry, looked up): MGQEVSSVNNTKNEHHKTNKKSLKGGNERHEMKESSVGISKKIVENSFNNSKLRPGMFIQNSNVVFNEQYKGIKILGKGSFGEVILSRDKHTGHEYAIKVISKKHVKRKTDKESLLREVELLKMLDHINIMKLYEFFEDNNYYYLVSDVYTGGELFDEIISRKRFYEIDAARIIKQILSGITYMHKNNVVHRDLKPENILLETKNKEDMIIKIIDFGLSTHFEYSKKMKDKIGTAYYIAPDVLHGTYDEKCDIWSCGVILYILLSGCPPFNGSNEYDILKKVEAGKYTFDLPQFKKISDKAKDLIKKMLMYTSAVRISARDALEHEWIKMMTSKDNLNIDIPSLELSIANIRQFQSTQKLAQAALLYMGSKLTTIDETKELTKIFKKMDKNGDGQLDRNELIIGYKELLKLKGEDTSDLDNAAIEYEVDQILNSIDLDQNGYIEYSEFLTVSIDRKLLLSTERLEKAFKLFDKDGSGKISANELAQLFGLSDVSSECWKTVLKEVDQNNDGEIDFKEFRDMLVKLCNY
# Plasmodium falciparum protein kinase 6 (PK6, PF3D7_1337100), sequence (Q8IDW1 1-305): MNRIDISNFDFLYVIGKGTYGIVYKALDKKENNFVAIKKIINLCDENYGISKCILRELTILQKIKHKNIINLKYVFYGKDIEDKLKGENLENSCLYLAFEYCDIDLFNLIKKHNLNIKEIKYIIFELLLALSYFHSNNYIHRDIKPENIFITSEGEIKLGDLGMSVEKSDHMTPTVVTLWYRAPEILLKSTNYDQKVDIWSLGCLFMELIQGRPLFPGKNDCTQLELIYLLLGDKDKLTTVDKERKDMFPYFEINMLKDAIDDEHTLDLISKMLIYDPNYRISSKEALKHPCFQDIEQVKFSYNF
# L-lactate dehydrogenase (Plasmodium falciparum (isolate CDC / Honduras)), sequence (Q27743 whole entry, looked up): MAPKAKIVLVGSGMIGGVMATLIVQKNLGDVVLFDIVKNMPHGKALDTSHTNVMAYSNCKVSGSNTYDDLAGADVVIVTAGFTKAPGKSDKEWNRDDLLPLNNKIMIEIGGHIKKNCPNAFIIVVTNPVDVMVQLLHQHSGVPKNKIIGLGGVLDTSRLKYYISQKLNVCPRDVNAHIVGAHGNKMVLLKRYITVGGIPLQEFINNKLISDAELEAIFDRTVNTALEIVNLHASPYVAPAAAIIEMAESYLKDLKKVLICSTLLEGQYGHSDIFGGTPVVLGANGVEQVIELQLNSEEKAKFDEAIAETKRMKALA
# Protein kinase 7 (PK7), Plasmodium falciparum 3D7 (PF3D7_0213400), sequence (Q7YTF7 1-343): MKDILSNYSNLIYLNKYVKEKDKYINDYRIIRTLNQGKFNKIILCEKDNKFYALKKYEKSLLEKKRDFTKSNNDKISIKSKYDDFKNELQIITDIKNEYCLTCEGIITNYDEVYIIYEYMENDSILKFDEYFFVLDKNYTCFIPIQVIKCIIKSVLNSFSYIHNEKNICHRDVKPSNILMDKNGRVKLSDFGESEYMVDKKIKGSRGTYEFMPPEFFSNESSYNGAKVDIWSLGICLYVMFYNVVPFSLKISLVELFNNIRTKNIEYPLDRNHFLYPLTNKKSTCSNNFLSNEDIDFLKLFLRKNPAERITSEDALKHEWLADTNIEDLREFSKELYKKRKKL
# Calcium-dependent protein kinase 1 (Plasmodium falciparum (isolate 3D7)), sequence (P62344 whole entry, looked up): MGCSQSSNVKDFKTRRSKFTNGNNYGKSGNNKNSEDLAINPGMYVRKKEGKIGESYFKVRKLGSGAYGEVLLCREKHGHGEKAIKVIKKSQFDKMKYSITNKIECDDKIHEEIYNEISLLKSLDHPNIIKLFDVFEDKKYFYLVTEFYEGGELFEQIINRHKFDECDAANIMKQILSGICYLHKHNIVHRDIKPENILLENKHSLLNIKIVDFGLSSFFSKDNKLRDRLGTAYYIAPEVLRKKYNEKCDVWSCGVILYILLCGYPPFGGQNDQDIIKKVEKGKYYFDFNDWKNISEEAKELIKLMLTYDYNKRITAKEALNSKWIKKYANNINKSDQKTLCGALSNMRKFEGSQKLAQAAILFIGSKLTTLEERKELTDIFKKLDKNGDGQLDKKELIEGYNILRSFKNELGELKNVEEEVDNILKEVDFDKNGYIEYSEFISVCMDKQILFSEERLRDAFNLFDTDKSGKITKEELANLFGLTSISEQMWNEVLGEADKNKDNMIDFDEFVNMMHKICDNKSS
Structure (SMILES),growth inhibition [1],inhibition [2],inhibition [3] [%],growth inhibition [4],outcome [5],outcome [6],outcome [7],outcome [8]
COc1ccc2cc(CNCCCCCCNCc3ccc4cc(OC)ccc4c3)ccc2c1,92% (active),100% (active),-6,100% (active),inactive,inactive,inactive,inactive
Cc1ccc2nc(-c3cc(-c4ccc(CO)cc4)cnc3N)[nH]c2c1,6%,52% (active),9,95% (active),inactive,inactive,inactive,inactive
CCCOc1cc(NC(=O)Nc2ccnc3ccccc23)cc(OCCC)c1,98% (active),6%,-1,102% (active),inactive,inactive,inactive,inactive
CN1CC[C@@H](Oc2cc(C(=O)NCc3ccc(Cl)c(Cl)c3)ccc2C(F)(F)F)C1,4%,8%,2,88% (active),inactive,inactive,inactive,inactive
CCCCOc1ccccc1C(=O)NCc1csc(-c2ccccc2)n1,91% (active),17%,0,93% (active),inactive,inactive,inactive,inactive
O=C(Nc1ccc(C(=O)OCC(c2ccccc2)c2ccccc2)cc1)N[C@@H](Cc1ccc(O)cc1)C(=O)NC1CCN(Cc2ccc(O)cc2)C1 (some centres not stated),-4%,-9%,1,96% (active),inactive,inactive,inactive,inactive
O=C(Nc1cccc(-c2ccc(-c3nc4ccc(F)cc4[nH]3)cc2)c1)Nc1ccc(F)c(F)c1F,98% (active),53% (active),3,98% (active),inactive,inactive,inactive,inactive
CCCCCN1CCC(NS(=O)(=O)c2cccc(C(=O)Nc3ccc(Cl)cc3)c2)CC1,29%,24%,-3,88% (active),inactive,inactive,inactive,inactive
Cc1nc(Nc2cc(Cl)ccc2O)nc(Nc2cc(Cl)ccc2O)c1[N+](=O)[O-],83% (active),-4%,3,98% (active),inactive,inactive,inactive,inactive
CC(C)N1CCN(c2ccc(OCCCN3CCN(c4cccc(Cl)c4Cl)CC3)c(C(F)(F)F)c2)CC1,37%,79% (active),0,94% (active),inactive,inactive,inactive,inactive
CC(C)(C)c1ccc(CNC(=O)c2ccc(-c3nc4ccc(C(C)(C)C)cc4[nH]3)cc2)cc1,49%,21%,3,96% (active),inactive,inactive,inactive,inactive
CN1CCN(CC(=O)Nc2ccc(-c3ccc(-c4nc5ccc(C(F)(F)F)cc5[nH]4)cc3)cc2)CC1,98% (active),43%,-3,101% (active),inactive,inactive,inactive,inactive
Nc1ccnc(N2CCC(CCOc3cc(C(F)(F)F)nc4c(C(F)(F)F)cccc34)CC2)c1,17%,35%,-1,98% (active),inactive,inactive,inactive,inactive
Cc1cc(-c2cnc(N)c(-c3ccc(N4CCN(C)CC4)nc3)c2)cc(C)c1O,33%,-12%,7,91% (active),inactive,inactive,inactive,inactive
CC(=O)c1ccc(-c2ccc(C(=O)NCCCCN3CCC(c4ccc5c(c4OCC(N)=O)CCCC5)CC3)cc2)s1,4%,26%,-4,90% (active),inactive,inactive,inactive,inactive
O=C(NCCN1CCCCC1)c1cc2cc(-c3ccccc3)ccc2n1S(=O)(=O)c1ccccc1,-1%,15%,2,90% (active),inactive,inactive,inactive,inactive
CCc1ccc(-n2c(NC(=O)c3ccccc3)nc3ccc(S(=O)(=O)NC(C)C(C)C)cc32)cc1 (configuration not stated),-4%,48%,0,88% (active),inactive,inactive,inactive,inactive
CCN(c1cc(C)nc(Nc2ccc(Cl)cc2)n1)[C@H]1CCN(Cc2ccccc2)C1,31%,46%,2,94% (active),inactive,inactive,inactive,inactive
O=C(CCC1CCCC1)N(Cc1ccc(-c2ccc(CNCCc3ccccc3)cc2)cc1)C1CCCNC1 (configuration not stated),71% (active),99% (active),-2,90% (active),inactive,inactive,inactive,inactive
Cc1noc(C)c1-c1ccc2c(Nc3ccccc3C(C)(C)C)c(C(=O)NCc3ccc(C(F)(F)F)cc3)cnc2c1,50% (active),30%,0,99% (active),inactive,inactive,inactive,inactive

Structure (SMILES),growth inhibition [1],inhibition [2],inhibition [3] [%],growth inhibition [4],outcome [5],outcome [6],outcome [7],outcome [8]
O=c1cc(NCCCNCc2cn(S(=O)(=O)c3ccccc3)c3ccccc23)[nH]c2ccccc12,29%,17%,-2,91% (active),inactive,inactive,inactive,inactive
Cc1cc(NC(=O)Nc2ccc(C(C)C)cc2)c2ccccc2n1,16%,7%,-1,99% (active),inactive,inactive,inactive,inactive
CCOC(=O)c1[nH]c(-c2cc(Cl)nc(Cl)c2)nc1NC(=S)NCc1ccc(NS(C)(=O)=O)cc1,98% (active),-1%,-1,100% (active),inactive,inactive,inactive,inactive
COc1ccc(-c2cncc3ccc(C(=O)NCCCn4ccnc4)nc23)cc1,99% (active),28%,-3,95% (active),inactive,inactive,inactive,inactive
Cc1ccc(Nc2nc(NN=Cc3cccc(O)c3)nc(Nc3ccc([N+](=O)[O-])cc3)n2)cc1C,69% (active),-2%,5,101% (active),inactive,inactive,inactive,inactive
OCCOCCNCc1cccc(C#Cc2cc3ncnc(Nc4ccc(OCc5cccc(F)c5)c(Cl)c4)c3s2)n1,46%,35%,0,96% (active),inactive,inactive,inactive,inactive
Cc1cccc2[nH]c(-c3cccc(-c4cccc(NC(=O)c5cnn6cccnc56)c4)c3)nc12,17%,14%,-3,101% (active),inactive,inactive,inactive,inactive
COc1ccc2nc(NC3=NC(c4ccccn4)(c4ccccn4)C(=O)N3C)[nH]c2c1,98% (active),65% (active),1,99% (active),inactive,inactive,inactive,inactive
COc1ccc(NC(=O)NC2CCN(CCCCCNC(=O)/C=C/c3ccc(Cl)c(Cl)c3)CC2)cc1,1%,5%,0,96% (active),inactive,inactive,inactive,inactive
CCCN(CC1CC1)c1ncc(-c2ccccc2CNCc2ccccc2O)cn1,98% (active),4%,-4,100% (active),inactive,inactive,inactive,inactive
Cc1ccc(Nc2nc(N)c3ccccc3n2)cc1,12%,9%,8,94% (active),inactive,inactive,inactive,inactive
O=C(NC(c1ccccc1)c1ccccc1)C(c1cc2ccccc2o1)N1CCN(C(c2ccccc2)c2ccccc2)CC1 (configuration not stated),78% (active),-1%,-1,95% (active),inactive,inactive,inactive,inactive
CS(=O)(=O)CCNCc1ccc(-c2cc3c(Nc4ccc(OCc5cccc(F)c5)c(Cl)c4)ncnc3s2)[nH]1,95% (active),5%,2,99% (active),inactive,inactive,inactive,inactive
COc1ccc(CNC2Cc3ccccc3C2)cc1-c1cccc(S(=O)(=O)NCCN2CCCC2)c1,61% (active),48%,-3,98% (active),inactive,inactive,inactive,inactive
COc1ccc(O)cc1Cc1cnc2nc(N)nc(N)c2c1C,97% (active),67% (active),-2,92% (active),inactive,inactive,inactive,inactive
COc1ccc(-n2nc(C(=O)NCCC3=CCCCC3)c3ccccc3c2=O)cc1,59% (active),0%,-4,94% (active),inactive,inactive,inactive,inactive
Cc1oc(-c2cccc(Oc3ccccc3)c2)nc1CN(Cc1cnn(C)c1)C(C)C,61% (active),22%,2,89% (active),inactive,inactive,inactive,inactive
O=C(Nc1ccc2c(c1)CCC2)c1ccc(N2CCN(c3ccncc3)CC2)cn1,58% (active),56% (active),2,99% (active),inactive,inactive,inactive,inactive
CCN(CC)CCOc1ccc(C(O)(C#CC(O)(c2ccc(OCCN(CC)CC)cc2)c2ccc([N+](=O)[O-])cc2)c2ccc([N+](=O)[O-])cc2)cc1 (configuration not stated),97% (active),55% (active),3,98% (active),inactive,inactive,inactive,inactive

# — PubChem BioAssay
